From the supplement of paper PMC10849652
The full data set covers some 7,900 targets. This sample favours those with a hit. About 0.6% of all pairs of compound and target were hits.

The compounds below were run against ZYG11B (UniProt Q9C0D3) (assay: log2 fold change, soluble protein after heating vs DMSO (PISA); higher = thermal stabilisation; K562 cells, 10 uM, 30 min; active = over 0.2 and 3.5 SD of the protein, either way, in both replicates (recomputed)).
Outline: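 K562 cells at 2×10^6 cells/mL were treated with 10 μM compound for 30 min. Aliquots were heated for 3 min across 48°C-58°C, pooled, and extracted in PBS with 0.5% NP-40 at 4°C; soluble protein was the supernatant after 21,000xg for 90 min. Soluble protein was quantified by TMTpro 16plex LC-MS/MS with channel sums equalised, and reported as log2 fold change in thermal stability against DMSO controls, with values from duplicates.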

Chain of ZYG11B (Q9C0D3 whole entry, looked up): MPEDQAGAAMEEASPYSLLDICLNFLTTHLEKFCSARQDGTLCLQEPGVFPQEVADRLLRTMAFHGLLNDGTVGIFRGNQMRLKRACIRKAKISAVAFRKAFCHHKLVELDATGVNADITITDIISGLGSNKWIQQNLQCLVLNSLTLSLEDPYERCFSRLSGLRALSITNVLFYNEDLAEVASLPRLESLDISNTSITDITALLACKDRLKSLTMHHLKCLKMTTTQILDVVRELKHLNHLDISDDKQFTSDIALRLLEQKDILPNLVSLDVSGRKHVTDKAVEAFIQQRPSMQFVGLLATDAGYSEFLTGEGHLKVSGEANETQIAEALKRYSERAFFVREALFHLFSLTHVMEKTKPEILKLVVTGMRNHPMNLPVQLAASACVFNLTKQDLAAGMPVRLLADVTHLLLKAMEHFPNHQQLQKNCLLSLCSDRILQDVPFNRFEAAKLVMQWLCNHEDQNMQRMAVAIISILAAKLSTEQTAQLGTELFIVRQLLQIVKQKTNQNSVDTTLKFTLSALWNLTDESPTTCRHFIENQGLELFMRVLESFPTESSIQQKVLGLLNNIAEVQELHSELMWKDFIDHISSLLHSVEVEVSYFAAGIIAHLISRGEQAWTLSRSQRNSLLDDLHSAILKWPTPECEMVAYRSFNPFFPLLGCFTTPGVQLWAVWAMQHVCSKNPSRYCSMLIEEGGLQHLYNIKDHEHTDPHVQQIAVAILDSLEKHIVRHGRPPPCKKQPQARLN

log2 fold change, inactive:
O=C(Nc1cccc(Nc2ncc(Br)c(NCCc3cnc[nH]3)n2)c1)N1CCCC1 -0.026
CN1CC[C@H](c2c(O)cc(O)c3c(=O)cc(-c4ccccc4Cl)oc23)[C@H](O)C1 [alvocidib] -0.055
CC(C)N(C[C@H]1O[C@@H](n2cnc3c(N)ncnc32)[C@H](O)[C@@H]1O)[C@H]1C[C@@H](CCc2nc3cc(C(C)(C)C)ccc3[nH]2)C1 [pinometostat] 0.01
COc1ccc(Cn2ccc3ccc(C(=O)NO)cc32)cc1 0.052
Cc1cn(-c2cc(NC(=O)c3ccc(C)c(Nc4nccc(-c5cccnc5)n4)c3)cc(C(F)(F)F)c2)cn1 [nilotinib] 0.025
C#Cc1cccc(Nc2ncnc3cc(OCCOC)c(OCCOC)cc23)c1 [erlotinib] -0.015
CCn1cc(-c2ccnc3[nH]c(-c4cccc(CN(C)C)c4)cc23)c(-c2ccc(NC(=O)N(C)C)cc2)n1 -0.085
O=C1NC(=NCc2cccs2)S/C1=C\c1ccc2ncccc2c1 -0.007
CC[C@@H]1C(=O)N(C)c2cnc(Nc3ccc(C(=O)NC4CCN(C)CC4)cc3OC)nc2N1C1CCCC1 -0.031
CN1CCN(c2nc(C3=C(c4c[nH]c5ccccc45)C(=O)NC3=O)c3ccccc3n2)CC1 [sotrastaurin] 0.026
Cc1ccc(NC(=O)c2cccc(C(C)(C)C#N)c2)cc1Nc1ccc2ncn(C)c(=O)c2c1 -0.006
CS(=O)(=O)CCNCc1ccc(-c2ccc3ncnc(Nc4ccc(OCc5cccc(F)c5)c(Cl)c4)c3c2)o1 [lapatinib] -0.05
O=C1NC(=O)/C(=C\c2ccc3nccnc3c2)S1 -0.084
NCC(=O)Nc1ccc(-n2nc(C(F)(F)F)cc2-c2ccc3c(ccc4ccccc43)c2)cc1 -0.045
CC(C)C[C@@H](C=O)NC(=O)[C@H](CC(C)C)NC(=O)[C@H](CC(C)C)NC(=O)OCc1ccccc1 0.042
CCCS(=O)(=O)Nc1ccc(F)c(C(=O)c2c[nH]c3ncc(Cl)cc23)c1F -0.043
CN1CCc2c(c3ccccc3n2Cc2ccc(C(=O)NO)cc2)C1 [Tubastatin A] 0.04
NC1(Cc2ccc(Cl)cc2)CCN(c2ncnc3[nH]ccc23)CC1 0.055
CON(C)C(=O)N1N=C(c2cc(F)ccc2F)S[C@@]1(CCCN)c1ccccc1 [filanesib] 0.014
CS(=O)(=O)c1ccc(-c2cnc(N)c(C(=O)Nc3ccccc3)n2)cc1 0.01
Nc1ccccc1NC(=O)c1ccc(CNC(=O)OCc2cccnc2)cc1 [entinostat] 0.013
CC[C@H](C)n1cc(C)c2c(C(=O)NCc3c(C)cc(C)[nH]c3=O)cc(-c3ccc(N4CCNCC4)nc3)cc21 0.101
Cc1ccc(-n2nc(C(C)(C)C)cc2NC(=O)Nc2ccc(OCCN3CCOCC3)c3ccccc23)cc1 [doramapimod] 0.036
O=C(Nc1nc2ccccc2n1CCN1CCOCC1)c1cccc([N+](=O)[O-])c1 [IRAK-1-4 Inhibitor I] 0.044
CN(C)CC(=O)Nc1ccc2[nH]c(=O)c3ccccc3c2c1 -0.003
CC(=O)c1cnc2ccc(-c3cc(Cl)c(O)c(Cl)c3)nc2c1N[C@H]1CC[C@H](CN(C)C)CC1 0.004
CN1CCC(CNc2ccc3ncc(-c4cccc(OC(F)(F)F)c4)n3n2)CC1 -0.113
C[C@H](Nc1ncnc2nc[nH]c12)c1cc2cccc(Cl)c2c(=O)n1-c1ccccc1 [duvelisib] 0.062
NC(=O)c1ccc2nc(-c3ccc(Oc4ccc(Cl)cc4)cc3)[nH]c2c1 0
C[C@@H](N)c1ccc(C(=O)Nc2ccnc3[nH]ccc23)cc1 -0.035
Cn1cc(-c2ccc3c(c2)CCN3C(=O)Cc2cccc(C(F)(F)F)c2)c2c(N)ncnc21 0.063
